Source: PubChem BioAssay (Broad Institute)
The sample as a whole holds a higher share of hits than the screen did.
PD-1 reversal – reversal of PD-1 mediated T-cell inhibition. 29,000 tested, under 10 active. primary human CD4 T cells, PD-L1 beads, CellTiter-Glo 96 h. activation, % (no concentration beside the values); call rule not given here
NOMO-1 viab – STK33 inhibitor candidate reducing NOMO-1 cell viability. NOMO-1 AML viability, CellTiter-Glo luminescence, 72 h. inhibition, % (test concentration not listed). 37,000 tested, 7.5% active; in the data active means inhibition above about 80%
STK33 kin inh – human STK33 kinase inhibition; 27,000 tested, 0.44% active; inhibition, % at 12.5 µM; Q9BYT3; AID 2322; ADP-Glo luminescence, MBP substrate; in the data active means inhibition above about 20%
Target sequence (Q9BYT3 whole entry, looked up): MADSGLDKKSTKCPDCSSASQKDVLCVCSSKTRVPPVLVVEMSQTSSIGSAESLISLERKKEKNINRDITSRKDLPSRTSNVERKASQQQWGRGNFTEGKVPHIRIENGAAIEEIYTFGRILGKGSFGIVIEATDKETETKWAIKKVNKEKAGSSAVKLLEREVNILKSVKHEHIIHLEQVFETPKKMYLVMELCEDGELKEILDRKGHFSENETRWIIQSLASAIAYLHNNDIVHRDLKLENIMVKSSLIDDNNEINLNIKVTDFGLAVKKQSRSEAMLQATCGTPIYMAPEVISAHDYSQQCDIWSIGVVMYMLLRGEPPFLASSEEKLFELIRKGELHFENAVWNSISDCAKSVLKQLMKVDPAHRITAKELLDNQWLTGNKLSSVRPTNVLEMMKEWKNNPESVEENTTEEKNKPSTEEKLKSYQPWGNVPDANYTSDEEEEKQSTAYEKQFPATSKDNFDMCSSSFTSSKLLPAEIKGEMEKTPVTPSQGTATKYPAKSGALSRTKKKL
A number is an active result; – = inactive; · = no result shown.

SMILES	PD-1 reversal	NOMO-1 viab	STK33 kin inh
CCN1C[C@@]2(COC)C3[C@@H](OC)[C@H]4[C@@H]1[C@@]3(C1C[C@]3(O)[C@H](OC(=O)c5ccccc5)C1[C@]4(OC(C)=O)[C@@H](O)[C@H]3OC)[C@@H](OC)C[C@H]2O (stereo partly drawn)	–	–	–
COc1cccc(CNCCc2c[nH]c3ccccc23)c1O	·	–	–
C=CCN1C(=O)/C(=C/c2cc(C)n(-c3ccccn3)c2C)C(=O)NC1=S	–	111	·
C=C1[C@@H](C)[C@H]2[C@H](Cc3ccccc3)NC(=O)[C@]23[C@H](OC(C)=O)C=C[C@](C)(O)C(=O)[C@@H](C)C/C=C/[C@H]3[C@@H]1O	·	114	–
CCCN[C@@H]1CCc2c(OC)cccc2[C@@H]1C	·	–	–
COc1cc2c(cc1OC)-c1c(oc3c4c(ccc3c1=O)OC(C(C)C)C4)CO2 (stereo not drawn)	·	–	–
C[C@]12C=CC(=O)C=C1CCC1C2CC[C@]2(C)C(=O)CCC12 (stereo partly drawn)	·	–	–
O=C1NC(=O)C(CCc2ccncc2)(CCc2ccncc2)C(=O)N1c1ccccc1F	–	–	–
N[C@@H](Cc1ccc(N(CCCl)CCCl)cc1)C(=O)O	·	111	–
CCOC(=O)c1c(C)n(C2CCCCC2)c2ccc(O)cc12	–	–	·
CCNc1nc(Cl)nc(NCC)n1	·	–	–
C[C@@H]1O[C@@H](O[C@H]2[C@H](O)[C@@H](O)[C@H](O[C@@H]3C=C4CC[C@@H]5C(CC[C@]6(C)[C@@H](c7ccc(=O)oc7)CC[C@]56O)[C@@]4(C)CC3)O[C@@H]2CO)[C@H](O)[C@H](O)[C@H]1O (stereo partly drawn)	–	124	–
O=C(O)CCCc1ccc(N(CCCl)CCCl)cc1	·	110	–
O=C(O)CP(=S)(c1ccccc1)c1ccccc1	–	–	·
CC[C@@]1(O)C(=O)OCc2c1cc1n(c2=O)-c2cc3ccccc3nc2C1	–	143	–
O=C1CC=C2C3CC4N(CCC45c4ccccc4N1C25)C/C3=C/CO (stereo not drawn)	–	–	–
c1ccc2nc(N3CCNCC3)ccc2c1	·	–	–
CC[C@@H]1/C=C\C=C\C[C@H](C)C(O)[C@](C)(O)C(=O)[C@H](C)C(O)[C@H](C)C(=O)[C@H](C)[C@@H](O)[C@H](C)/C=C/C(=O)O[C@H]2[C@@H](C)[C@@H](CC1)O[C@@]1(CC[C@@H](C)[C@@H](C[C@H](C)O)O1)[C@@H]2C (stereo partly drawn)	–	124	–
CC1(C)C2CC(=O)[C@]3(C)C(CC[C@@]4(C)[C@H](c5ccoc5)OC(=O)[C@H]5O[C@]543)[C@@]2(C)C(=O)C[C@H]1O (stereo partly drawn)	·	–	–
CCC(C)[C@H]1O[C@]2(C=C[C@@H]1C)C[C@@H]1C[C@@H](C/C=C(\C)[C@@H](OC3C[C@H](OC)C(O[C@H]4C[C@H](OC)[C@@H](O)[C@H](C)O4)[C@H](C)O3)[C@@H](C)/C=C/C=C3\CO[C@@H]4[C@H](O)C(C)=C[C@@H](C(=O)O1)[C@]34O)O2 (stereo partly drawn)	·	104	–
